Reference: PubChem BioAssay (NCI)
The panel holds about 79,000 compounds, 15% with a hit somewhere; the sample as a whole holds those more often. A number with no mark means an inactive call. Active and inactive are the calls of the source. Rule as the data show it: active = growth inhibition above about 70%; inactive = the rest.

Columns and labels:
[1] = NCI Yeast Anticancer Drug Screen. Data for the rad50 strain (AID 155);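 also: 0% = growth of vehicle-only cultures of the same strain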; conditions: S. cerevisiae rad50 strain growth inhibition; at 50.0 µM; active compounds read high
Summary of the method: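 Cells are treated with compound, grown, and their growth is then scored against vehicle-only cultures of the same repair-deficient yeast strain.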

[2] = NCI Yeast Anticancer Drug Screen. Data for the mec2-1 strain (AID 157); conditions: S. cerevisiae mec2-1 strain, at 50.0 µM, active compounds read high
Summary of the method: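 Cells of the genetically defined mec2-1 yeast strain are incubated with test compound. Inhibition of growth is calculated against vehicle-treated controls.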

[3] = NCI Yeast Anticancer Drug Screen. Data for the sgs1 mgt1 strain (AID 161);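 also: 0% = growth of cultures given vehicle only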; conditions: S. cerevisiae sgs1 mgt1 strain, at 50.0 µM, active compounds read high
Summary of the method: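 Inhibition of yeast growth, normalised to vehicle-treated controls, is reported for a strain bearing genetic alterations in DNA damage repair.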

[4] = NCI Yeast Anticancer Drug Screen. Data for the cln2 rad14 strain (AID 165);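 also: 0% = growth equal to vehicle treated cultures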; conditions: S. cerevisiae cln2 rad14 strain, at 50.0 µM, active compounds read high
Summary of the method: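 The screen exposed genetically defined yeast (cln2 rad14) to test compounds and scored growth inhibition relative to vehicle-treated controls.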

[5] = NCI Yeast Anticancer Drug Screen. Data for the bub3 strain (AID 167); conditions: S. cerevisiae bub3 mutant strain, at 50.0 µM, active compounds read high
Summary of the method: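 Part of a panel of yeast mutants defective in DNA damage repair or cell cycle regulation. Each strain is grown with compound, and inhibition is calculated relative to solvent-treated cultures.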

[6] = NCI Yeast Anticancer Drug Screen. Data for the mlh1 rad18 strain (AID 175); conditions: S. cerevisiae mlh1 rad18 strain growth inhibition; at 50.0 µM; active compounds read high
Summary of the method: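 Compound-treated yeast growth, normalised to vehicle controls. Strain bears defined DNA repair mutations.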

SMILES | growth inhibition [1] | growth inhibition [2] | growth inhibition [3] | growth inhibition [4] | growth inhibition [5] | growth inhibition [6]
CCCCCCC(=O)/C=C/c1ccccc1OCOC | -3.35% | -9.8% | 4.6% | -13.7% | -18.9% | -4.45%
C/C(CC(=O)Nc1cccc([N+](=O)[O-])c1)=N\NC(=O)CC#N | -3.45% | -13.3% | 0.55% | 12.1% | -8.45% | 2.35%
NC(c1ccccc1)(c1ccccc1)c1ccccc1 | 20.1% | 2.9% | 43.9% | -9.8% | 19.4% | 11%
NC(N)=NCCCS | 11.9% | 11.3% | 14.3% | -7.8% | 4.15% | 7.05%
COc1ccc2c(c1)OC(C)(C)C(c1ccccc1)=C2c1ccc(OCCN2CCCC2)cc1 | 99.6% (active) | 99.8% (active) | 99.9% (active) | 99.3% (active) | 99.3% (active) | 99.7% (active)
CCOC(=O)COc1cc2c(cc1Cc1ccc3c(c1)OCO3)OCO2 | 0.6% | 1.95% | -0.7% | 5.65% | 16.2% | 0.95%
c1ccc(CCN2CCCCCCCC2)nc1 | 1.35% | 7.9% | -4.35% | -23.2% | -8.95% | -0.35%
O=C(Nc1c(O)[nH][nH]c1=O)c1ccccc1 | 0.45% | -0.05% | -9.7% | -36% | -15.7% | -0.1%
C1=CCC(C(Cc2ccccc2)N2CCCCC2)CC1 (centres undefined) | 15.8% | 1% | 23.9% | -27.4% | 11.2% | 24.1%
